This note sets out measurements from PubChem BioAssay (NCI).

Test systems include SK-MEL-2 melanoma; SN12C renal; UO-31 renal; TK-10 renal; ACHN renal; CAKI-1 renal; CCRF-CEM leukemia; MOLT-4 leukemia; RPMI-8226 leukemia; OVCAR-8 ovarian; OVCAR-5 ovarian; OVCAR-4 ovarian; SK-OV-3 ovarian; IGROV1 ovarian; OVCAR-3 ovarian; HS 578T breast; NCI/ADR-RES ovarian; SR leukemia; A498 renal.
Common to all, as to experiment: NCI-60 one-dose screen, 48 h (100 = growth as untreated, 0 = no growth, -100 = all killed)
What all share (settings): 10 µM unless noted

About 83,000 compounds went through this panel and 20% of them were active in at least one assay; those are over-represented in the sample as a whole.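 Compound tested at a single concentration for 48 hours in 96-well plates; a percent growth value below 10 was scored as active.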 A number with no mark means an inactive call. Active and inactive are the calls of the source.

In the case of `COc1cc(NC(=O)CCl)ccc(=O)c1`, the growth with SK-MEL-2 melanoma is 74.3%; in the experiment with SN12C renal, 71.7%; in the experiment with UO-31 renal it was 64.3%; in the experiment on TK-10 renal, 35.4%; in the experiment on ACHN renal, 74.7%; in the experiment with CAKI-1 renal, 31%. In addition, the growth in the experiment on CCRF-CEM leukemia is 39.7%; with MOLT-4 leukemia it was 50.1%; with RPMI-8226 leukemia, 85.4%; in the experiment with OVCAR-8 ovarian, 87.6%; with OVCAR-5 ovarian, 93.2%; with OVCAR-4 ovarian, 75%. In addition, the growth with SK-OV-3 ovarian is 73.9%; in the experiment with IGROV1 ovarian, 58.1%; with OVCAR-3 ovarian, 61.1%; with HS 578T breast, 72.2%; in the experiment on NCI/ADR-RES ovarian it was 92%.

As to `Cc1nc(Nc2cccnc2)sc1C(=O)/C=C/c1ccc(Cl)cc1`, the growth with SK-MEL-2 melanoma was 82.6%; in the experiment with SN12C renal, 7.95% (active); in the experiment on UO-31 renal it was 25.3%; in the experiment with TK-10 renal it was 8.61% (active); in the experiment with ACHN renal, 40.1%; with CAKI-1 renal, 47.1%. Moreover, the growth in the experiment on CCRF-CEM leukemia is 1.72% (active); with MOLT-4 leukemia it was 53%; in the experiment on SR leukemia it was 6.11% (active); in the experiment with OVCAR-8 ovarian, 14.9%; in the experiment with OVCAR-5 ovarian, 37.3%; in the experiment with OVCAR-4 ovarian it was 82.4%. The growth is 81.3% with SK-OV-3 ovarian; 14.9% in the experiment on IGROV1 ovarian; 7.38% (active) with OVCAR-3 ovarian; 98.9% in the experiment on HS 578T breast; 35.4% in the experiment with NCI/ADR-RES ovarian.

Turning to `CC(C)C[C@H](NC(=O)Cn1ccc(NCc2ccccc2)cc1=O)B(O)O`, the growth is -6.74% (active) with SK-MEL-2 melanoma; 31.2% with SN12C renal; -40.5% (active) with UO-31 renal; -10.7% (active) in the experiment on TK-10 renal; 9.74% (active) with ACHN renal; -20.9% (active) in the experiment with A498 renal. Moreover, the growth in the experiment on CCRF-CEM leukemia was 2.78% (active); with MOLT-4 leukemia it was -10.3% (active); with SR leukemia it was 5.45% (active); with RPMI-8226 leukemia, -13.9% (active); with OVCAR-8 ovarian, 51.3%; in the experiment with OVCAR-5 ovarian it was 38.9%. For the same compound, the growth in the experiment on OVCAR-4 ovarian is 48.2%; in the experiment on SK-OV-3 ovarian, 56.5%; in the experiment on IGROV1 ovarian, 41.1%; with OVCAR-3 ovarian, -54.5% (active); with HS 578T breast it was 8.69% (active); in the experiment on NCI/ADR-RES ovarian, 80.7%.

As for `COc1c(NC[C@H]2OC(O)[C@H](O)[C@@H](O)[C@@H]2O)c(=O)c1=O` (stereo not given in full), the growth is 121% in the experiment on SK-MEL-2 melanoma; 101% in the experiment on SN12C renal; 86.7% with UO-31 renal; 97% with TK-10 renal; 105% in the experiment with ACHN renal; 73% in the experiment with A498 renal. Moreover, the growth in the experiment with CCRF-CEM leukemia is 81.2%; with MOLT-4 leukemia, 102%; with SR leukemia, 119%; with RPMI-8226 leukemia, 101%; with OVCAR-8 ovarian, 101%; with OVCAR-5 ovarian it was 103%. Besides, the growth is 84.4% with OVCAR-4 ovarian; 106% in the experiment with SK-OV-3 ovarian; 120% in the experiment with IGROV1 ovarian; 113% in the experiment on OVCAR-3 ovarian; 101% with HS 578T breast; 101% in the experiment on NCI/ADR-RES ovarian.

In the case of `CC(C)CCN(CCCNc1c2c(nc3ccccc13)CCCC2)CCC(C)C`, the growth in the experiment on SK-MEL-2 melanoma is 109%; in the experiment on SN12C renal, 89.7%; in the experiment with UO-31 renal it was 56.5%; with TK-10 renal, 93.8%; in the experiment on ACHN renal it was 98%; in the experiment on CAKI-1 renal, 76.5%. The growth is 74.3% with CCRF-CEM leukemia; 70.7% in the experiment on MOLT-4 leukemia; 5.77% (active) in the experiment with SR leukemia; 56.4% in the experiment on RPMI-8226 leukemia; 91.1% with OVCAR-8 ovarian; 83.6% in the experiment with OVCAR-5 ovarian. In addition, the growth in the experiment with SK-OV-3 ovarian is 94.3%; in the experiment on IGROV1 ovarian it was 81.8%; in the experiment with OVCAR-3 ovarian, 93.9%; in the experiment on HS 578T breast, 87.6%; in the experiment with NCI/ADR-RES ovarian, 87.8%.

For the compound `C=CCOc1cccc(/C=C/C(=O)c2sc(Nc3cccnc3)nc2C)c1`, the growth with SK-MEL-2 melanoma was 84.4%; with SN12C renal it was 40.9%; in the experiment on UO-31 renal it was 47.7%; in the experiment on TK-10 renal, 113%; in the experiment with ACHN renal it was 54.3%; in the experiment with CAKI-1 renal, 81%. In addition, the growth with CCRF-CEM leukemia was 15.2%; in the experiment on MOLT-4 leukemia, 76.3%; with SR leukemia, 42.4%; in the experiment with RPMI-8226 leukemia, 23.1%; in the experiment on OVCAR-8 ovarian it was 52.6%; in the experiment on OVCAR-4 ovarian it was 69.5%. Also, the growth was 88.5% in the experiment with SK-OV-3 ovarian; 62.9% in the experiment on IGROV1 ovarian; 14.9% in the experiment on OVCAR-3 ovarian; 99.9% in the experiment on HS 578T breast; 50.2% in the experiment with NCI/ADR-RES ovarian.

As to `O=C1c2ccccc2C(=O)c2c(N=Nc3sc(=O)[nH]c3S)cccc21`, the growth in the experiment with SK-MEL-2 melanoma was 95.2%; in the experiment with SN12C renal it was 100%; in the experiment on UO-31 renal, 88.7%; in the experiment with TK-10 renal, 138%; with ACHN renal, 102%; in the experiment with CAKI-1 renal it was 96.3%. Further, the growth was 94.8% in the experiment with CCRF-CEM leukemia; 101% in the experiment on MOLT-4 leukemia; 85% in the experiment on SR leukemia; 90.2% in the experiment on RPMI-8226 leukemia; 94.9% in the experiment on OVCAR-8 ovarian; 129% with OVCAR-5 ovarian. Also, the growth in the experiment on SK-OV-3 ovarian was 117%; in the experiment with IGROV1 ovarian, 94.1%; in the experiment on OVCAR-3 ovarian, 89.1%; in the experiment on HS 578T breast, 90.3%; in the experiment on NCI/ADR-RES ovarian it was 98.8%.

As to `CCn1c(=O)c2c(=O)c3c4c(oc3oc2c2ccccc21)C(=O)c1ccccc1C4=O`, the growth was 79.9% with SK-MEL-2 melanoma; 87.2% in the experiment with SN12C renal; 81.8% in the experiment on UO-31 renal; 112% in the experiment with TK-10 renal; 79.6% in the experiment on ACHN renal; 72.6% in the experiment with CAKI-1 renal. For the same compound, the growth was 2.47% (active) in the experiment on CCRF-CEM leukemia; -24.5% (active) in the experiment with MOLT-4 leukemia; 80.8% in the experiment with SR leukemia; 33.5% in the experiment with RPMI-8226 leukemia; 118% in the experiment with OVCAR-5 ovarian; -99.5% (active) with OVCAR-4 ovarian. In addition, the growth with SK-OV-3 ovarian was 102%; with IGROV1 ovarian, 68.3%; in the experiment with OVCAR-3 ovarian, -16.3% (active); with HS 578T breast, 93.7%; with NCI/ADR-RES ovarian it was 45.8%.

For the compound `COc1ccc(-c2nc3sccn3c2-c2ccnc(NCCNS(=O)(=O)c3ccc(C(F)(F)F)cc3)n2)cc1`, the growth is -27.8% (active) in the experiment with SK-MEL-2 melanoma; 17.3% with SN12C renal; 19% with UO-31 renal; 30.2% in the experiment with TK-10 renal; 3.82% (active) with ACHN renal; 17% in the experiment with CAKI-1 renal. For the same compound, the growth is 9.58% (active) in the experiment on CCRF-CEM leukemia; 0.208% (active) in the experiment on MOLT-4 leukemia; 11.6% in the experiment on SR leukemia; 8.83% (active) in the experiment on RPMI-8226 leukemia; 7.86% (active) in the experiment with OVCAR-8 ovarian; 59% in the experiment on OVCAR-5 ovarian. Besides, the growth in the experiment with SK-OV-3 ovarian is 29.6%; with IGROV1 ovarian, 16.2%; in the experiment on OVCAR-3 ovarian, 2.1% (active); in the experiment on HS 578T breast, 41%; in the experiment on NCI/ADR-RES ovarian, 9.11% (active).
